# Source: ChEMBL document CHEMBL3433997, “St. Jude Leishmania screening dataset” (2016)
# Legend:
# Format in all cases: functional
# [1] = target: Solute carrier family 2, facilitated glucose transporter member 1 (Homo sapiens) (UniProt P11166); test: ST_JUDE_LEISH: Cytotoxicity at 2uM final concentration against transgenic Leishmania Mexicana promastigotes LmGLUT1 that are glucose transport deficient and complemented with the human glucose transporter GLUT1. Activity is measured by DNA content using SYBR green in vitro
# [2] = target: Hexose transporter 1 (Plasmodium falciparum) (UniProt O97467); test: ST_JUDE_LEISH: Cytotoxicity at 2uM final concentration against transgenic Leishmania Mexicana promastigotes LmPfHT that are glucose transport deficient and complemented with the Plasmodium falciparum hexose transporter. Activity is measured by DNA content using SYBR green in vitro
# [3] = target: Glucose transporter (Leishmania mexicana) (UniProt O61059); test: ST_JUDE_LEISH: Cytotoxicity at 2uM final concentration against transgenic Leishmania Mexicana promastigotes LmGT2 that are glucose transport deficient and complemented with the L. Mexicana glucose transporter 2. Activity is measured by DNA content using SYBR green in vitro
# Chain of Solute carrier family 2, facilitated glucose transporter member 1 (Homo sapiens) (P11166 whole entry): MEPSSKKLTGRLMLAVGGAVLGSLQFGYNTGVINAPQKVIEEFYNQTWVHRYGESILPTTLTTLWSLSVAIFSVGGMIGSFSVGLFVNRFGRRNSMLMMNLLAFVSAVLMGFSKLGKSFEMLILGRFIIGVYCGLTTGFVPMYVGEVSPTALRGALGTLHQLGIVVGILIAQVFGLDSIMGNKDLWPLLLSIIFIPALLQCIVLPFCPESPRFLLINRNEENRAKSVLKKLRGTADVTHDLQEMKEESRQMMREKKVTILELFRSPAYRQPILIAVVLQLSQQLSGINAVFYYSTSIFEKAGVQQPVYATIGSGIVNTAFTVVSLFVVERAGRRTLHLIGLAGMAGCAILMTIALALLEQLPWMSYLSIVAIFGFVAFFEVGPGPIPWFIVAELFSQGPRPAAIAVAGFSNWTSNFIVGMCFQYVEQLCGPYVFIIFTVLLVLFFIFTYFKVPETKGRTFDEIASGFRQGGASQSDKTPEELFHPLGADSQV
Compound,inhibition [1] [%],inhibition [2] [%],inhibition [3] [%]
Cc1cc(N2CCCC2)nc(Nc2ccc(NC(=O)c3ccccc3C)cc2)n1,-1.05,6.45,0.46
COc1ccc(OC)c(-c2ccc(O)c(CNCC(C)c3ccccc3)c2)c1 (stereo unspecified),-0.66,-0.62,-1.24
Nc1ncnc2cc(-c3cccc(S(N)(=O)=O)c3)sc12,0.46,3.15,5.9
O=C(NCCCCN1CCC(c2ccc3c(c2OCC2COCO2)CCCC3)CC1)c1ccc(-c2ccc(C(F)(F)F)cc2)cc1 (stereo unspecified),-0.33,1.19,1.97
CC(C)N(Cc1ccc(-c2ccc(C(F)(F)F)cc2)cc1)C(=O)Cn1c(SCc2cccc(F)c2F)cc(=O)c2cc(CN3CCCCC3)ccc21,2.18,1.78,3.27
CCCCCCN1CCC(NCc2cccc(-n3ccnc3)c2)CC1,8.02,7.03,9.81
O=C(Nc1cccc(C(F)(F)F)c1)Nc1nc2ccc([N+](=O)[O-])cc2s1,4.59,4.44,0.91
Cc1ccc(C(c2nnnn2C2CCCC2)N(Cc2ccco2)Cc2ccccc2Cl)cc1 (stereo unspecified),9.7,9.7,8.53
CCOc1ccc2c(=NN=Cc3ccc(F)cc3)cc(C)[nH]c2c1,4.44,3.21,1.49
CCCCCCCN(Cc1ccc(OC(C)(C)C(=O)OCC)cc1)C(=O)Nc1ccccc1OC(F)(F)F,0,-1.12,1.43
CCN(CC)CCCC(C)Nc1c(-c2ccc(OC)cc2)cnc2ccccc12 (stereo unspecified),2.85,3.79,0.36
FC(F)(F)c1ccc2[nH]c(-c3ccc(-c4cccc(CNCc5ccccc5)c4)s3)nc2c1,2.04,0.97,1.82
